Results filed as inconclusive are left out. Unmarked numbers belong to inactive results. Calls of active or inactive are those of the source. Calls follow the shape of the dose curve; as a rule, active = well fitted cell-killing curve with a large enough effect; inconclusive = small, poorly fitted or top-dose-only effect, or effect the other way; inactive = no such curve, though single readings can be large or run the other way.
% is scaled to controls: 0 for no effect and ±100 for the full control effect; potency is read from the fitted curve at half-maximal effect.

The subject of the assay is C33A. The experiment in a line: Confirmatory qHTS for gynecologic anti-cancer compounds from libraries of approved drugs and bioactive compounds. Also: nearly all actives have a fitted effect of over 55% in size. The conditions noted are these: gynecologic cancer cell panel viability, ATPlite luminescence, 48 h; series mostly up to 57.6 µM; activity change, negative = viability loss: at the top concentration. The essentials: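 IC50 values derive from an ATPlite ATP-content luminescence assay following 48 h treatment at 37 C. Each compound ran as an 11-concentration, threefold series (57.5 uM to 0.977 nM); HEK 293T served as control line for selectivity index.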
A general note: Quantitative high-throughput screening tests each substance at several concentrations.
For the molecule `CC1=C(CO)C(=O)O[C@@H]([C@@H](C)[C@H]2CC[C@H]3[C@@H]4C[C@H]5O[C@]56[C@@H](O)C=CC(=O)[C@]6(C)[C@H]4CC[C@]23C)C1`, the Potency was 2.11 µM (active). In the case of `Cc1nc(N)nc(N)c1-c1ccc(Cl)c(Cl)c1`, the Potency was 0.172 µM (active).

Turning to `CCS(=O)(=O)c1cccc(-c2cc(C(=O)NC3CCN(C)CC3)c(C)c3[nH]c4ncc(C)cc4c23)c1`, the Potency was 5.34 µM (active). With `CNc1nc(Nc2ccc(C(=O)N3CCOCC3)cc2OC)ncc1Cl`, the “activity change, negative = viability loss” value is 1.31%.

Take `C=CC(=O)Nc1cc2c(Nc3ccc(F)c(Cl)c3)ncnc2cc1OCCCN1CCOCC1`: the Potency was 24.3 µM (active).

On to `CC(C)(C(=O)NCC(F)(F)C(F)(F)F)C(=O)NC1C(=O)Nc2ccccc2-c2ccccc21` (configuration not stated), for which the “activity change, negative = viability loss” value is -11%. On the same count and under the same terms, the value for `COc1cc2c(cc1-c1c(C)noc1C)ncc1[nH]c(=O)n(C(C)c3ccccn3)c12` (configuration not stated) was -3.53%. Turning to `Cc1cnc(Nc2ccc(F)cc2Cl)nc1-c1c[nH]c(C(=O)NC(CO)c2cccc(Cl)c2)c1` (configuration not stated), the “activity change, negative = viability loss” value is 4.56%. With `Nc1cccc(-c2cc3c(Oc4cccc(O)c4)ncnc3[nH]2)c1`, the “activity change, negative = viability loss” value is -12.5%. `CCc1cccc(CC)c1NC(=O)N1Cc2[nH]nc(NC(=O)c3ccc(N4CCN(C)CC4)cc3)c2C1`: the “activity change, negative = viability loss” value is 8.99%. The same measure, in the same setting: the same measure for `NS(=O)(=O)c1ccc(Nc2nc(OCC3CCCCC3)c3[nH]cnc3n2)cc1`: 15.5%; for `CCN(CC)CCCC(C)Nc1ccnc2cc(Cl)ccc12` (configuration not stated): 7.04% [at 19.5 µM]. On to `CCCCN(CCCC)C(=O)CN1C[C@H](c2ccc3c(c2)OCO3)[C@@H](C(=O)O)[C@@H]1c1ccc(OC)cc1`, for which the “activity change, negative = viability loss” value was -1.91%.

For `CC(C)C[C@H](NC(=O)[C@H](CCc1ccccc1)NC(=O)CN1CCOCC1)C(=O)N[C@@H](Cc1ccccc1)C(=O)N[C@@H](CC(C)C)C(=O)[C@@]1(C)CO1`, the Potency was 6.11 µM (active). On to `NC(=O)c1ccc2nc(-c3ccc(Oc4ccc(Cl)cc4)cc3)[nH]c2c1`, for which the “activity change, negative = viability loss” value is -24.7%.

On to `Cc1ccc(C(=O)N(CCCN)C(c2nc3cc(Cl)ccc3c(=O)n2Cc2ccccc2)C(C)C)cc1` (configuration not stated), for which the Potency was 0.485 µM (active). In the case of `Nc1ccn([C@@H]2O[C@H](CO)[C@@H](O)C2(F)F)c(=O)n1`, the Potency is 0.0172 µM (active). Consider `CC(C)Oc1ccc(C(=O)NC(CNC(=O)CN(C)C)Cc2ccc(-c3cn4cccc(C(C)O)c4n3)cc2)cc1Cl` (configuration not stated), for which the “activity change, negative = viability loss” value was -17.7%.

As for `CN(C)C/C=C/C(=O)Nc1cc2c(Nc3ccc(F)c(Cl)c3)ncnc2cc1OC1CCOC1` (configuration not stated), the Potency is 6.85 µM (active). As for `CN(C)C1CCN(C(=O)c2ccc(NC(=O)Nc3nc(N4CCOCC4)nc(N4CCOCC4)n3)cc2)CC1`, the Potency is 0.172 µM (active).

Consider `CCN1CCN(Cc2ccc(Nc3ncc(F)c(-c4cc(F)c5nc(C)n(C(C)C)c5c4)n3)nc2)CC1`, for which the “activity change, negative = viability loss” value is -25.7%.

For the molecule `C[C@]12CCC(=O)C=C1CC[C@@H]1[C@@H]2[C@@H](O)C[C@@]2(C)[C@H]1CC[C@]2(O)C(=O)CO`, the “activity change, negative = viability loss” value is 0.835%. On to `COc1ccc2c(c1)c(CC(=O)O)c(C)n2C(=O)c1ccc(Cl)cc1`, for which the “activity change, negative = viability loss” value is 20.9%. Consider `CCCS(=O)c1ccc2nc(NC(=O)OC)[nH]c2c1` (configuration not stated), for which the “activity change, negative = viability loss” value is -5.48%. Take `CN(C)C(CCOc1cccc2ccccc12)c1ccccc1` (configuration not stated): the “activity change, negative = viability loss” value is -9.64%. As to `Cc1ccc(C(=O)Nc2ccc(Oc3cc4cnn(C)c4cc3-c3cn[nH]c3)c(F)c2)c(=O)n1-c1ccc(F)cc1`, the “activity change, negative = viability loss” value is -14.4%. On to `Cc1ccc(NC(=O)c2ccc(CN3CCN(C)CC3)cc2)cc1Nc1nccc(-c2cccnc2)n1`, for which the “activity change, negative = viability loss” value was -24.7%.

On to `CS(=O)(=O)c1ccc(-c2cnc(N)c(C(=O)Nc3ccccc3)n2)cc1`, for which the “activity change, negative = viability loss” value is -5.61%. In the case of `CC1=C(/C=C/C(C)=C/C=C/C(C)=C/C(=O)Nc2ccc(O)cc2)C(C)(C)CCC1`, the Potency is 3.85 µM (active). On to `CC(C)[C@@H](CS(=O)(=O)C(C)C)N1C(=O)[C@@](C)(CC(=O)O)C[C@H](c2cccc(Cl)c2)[C@H]1c1ccc(Cl)cc1`, for which the “activity change, negative = viability loss” value was 0.0552%. For `CN(C)c1ccc2nc3ccc(=[N+](C)C)cc-3sc2c1`, the Potency was 21.7 µM (active). Regarding `COc1cc(Nc2ncc3c(n2)-c2ccc(Cl)cc2C(c2c(F)cccc2OC)=NC3)ccc1C(=O)O`, the “activity change, negative = viability loss” value was -3.21%.

Values taken from PubChem BioAssay AID1345085 (National Center for Advancing Translational Sciences (NCATS), 2018).
